Bioassay records deposited in PubChem BioAssay by National Center for Advancing Translational Sciences (NCATS).
Pf growth 48h: P. falciparum growth inhibition at 48 hours (one generation) | P. falciparum luciferase growth in erythrocytes, 48 h | Potency, µM (top dose mostly 28.7 µM), inactives show at the top dose activity change, negative = inhibition, most hits filed as inhibitors | hit rate 5.9% among 310,000 | AID 504832; further: potency means the concentration at half of the fitted maximal effect; on the % scale 0 is the no-effect control and ±100 the full control effect
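In quantitative HTS format, infected erythrocytes bearing luciferase-reporter parasites were treated for a single generation at 37 C. Luminescence after adding detection reagent served as the growth measure.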
HCV inh: blocks hepatitis C virus | Huh7.5.1 HCVcc-Cre infection, luciferase reporter, 44 h | Potency, µM (titrated, usually from 41.8 µM), inactives show at the highest dose activity change, negative = inhibition, usual class: inhibitors | hit rate 3.4% among 340,000; further: potency means the concentration at half of the fitted maximal effect; on the % scale 0 is the no-effect control and ±100 the full control effect
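Antiviral activity was scored by luciferase reporter output from cells infected with HCVcc-Cre (~0.5 moi) in presence of compound, 44 h infection period, cells seeded 1,000/well 4 h prior.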
Pf growth 96h: P. falciparum growth inhibition at 96 hours. P. falciparum luciferase reporter growth, 96 h. Potency, µM (titrated, usually from 28.7 µM), for the others: at the top dose activity change, negative = inhibition, usual class: inhibitors. hit rate 6.9% among 320,000. AID 504834; further: potency means the concentration at half of the fitted maximal effect; on the % scale 0 is the no-effect control and ±100 the full control effect
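Compounds incubated with erythrocytes infected by luciferase-expressing P. falciparum (2% hematocrit, 0.05% parasitemia final) for 96 hours, 37 C in 5% CO2. Growth inhibition scored as decreased luciferase luminescence.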
Shiga inhibitor: blocks Shiga toxin action in Vero cells. Vero cells, Shiga toxin protein synthesis inhibition reporter. inhibition, % at 38.7 µM. hit rate 9.2% among 290,000. AID 2315; in the data active means inhibition mostly above about 28%, no sharp cut-off; inactive means mostly below about 43%; further: 0% is about no effect
CHX counter: counter-screen for Shiga toxin inhibitors: cycloheximide protein synthesis inhibition | cell reporter, cycloheximide protein synthesis inhibition counterscreen | max response, % | hit rate 12% among 300,000 | AID 2314; in the data active means max response mostly above about 13%, no sharp cut-off; inactive means mostly below about 14%; further: read at 38.3 µM for the half of the compounds with a filed dose; 0% is about no effect
HCMV inh: blocks human cytomegalovirus replication; HFF cells, HCMV-luciferase reporter, 72 h; hits give low values; activity change, negative = inhibition, % at 57.5 µM; hit rate 4.5% among 410,000; in the data active means activity change below about -60%; inconclusive means no clear call, values can overlap the other calls; inactive means above about -39%; further: on the % scale 0 is the no-effect control and ±100 the full control effect
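Two-dose cell screen: HFF monolayers treated with compounds and infected with luciferase-expressing HCMV at 1 PFU/cell, 72 h at 37C, then lysed for luciferase measurement.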
An asterisk follows results filed as active; ? = inconclusive; · = not tested or not shown. Rows were chosen to be rich in hits. Some 21% of all compounds tested hit in one or more screens of this group. Unless noted, the call rests on the fitted dose curve; in most records, active means well fitted inhibition curve with a large enough effect; inconclusive means small, poorly fitted or top-dose-only effect, or another doubt; inactive means no such curve, though single readings can be large or run the other way.

SMILES	Pf growth 48h	HCV inh	Pf growth 96h	Shiga inhibitor	CHX counter	HCMV inh
O=C(Nc1sc2c(c1C(=O)O)CCC2)c1cccc(Cl)c1	35%	10%	45%	70*	44*	6
CN(C(=O)COC(=O)c1sc2ccccc2c1Cl)C1CCCCC1	16%	23%	4%	55*	17	32
COc1ccc(CCNC(=S)Nc2cccc(C)c2)cc1	-4%	-24%	194%	-11	12	·
CCc1cccc(C)c1NC(=O)C1CCN(S(=O)(=O)c2cc(Br)cc3c2N(C(C)=O)CC3)CC1	·	·	·	·	·	9
CCS(=O)(=O)N1CCN(c2ccc(C(=O)NC3C4CC5CC(C4)CC3C5)cc2[N+](=O)[O-])CC1 (stereo not drawn)	12µM*	?	?	-7	-3	?
COCCOC(=O)c1sc2nc[nH]c(=O)c2c1C	13%	2%	12%	-5	2	?
CCOC(=O)c1sc(N(Cc2ccccc2)C(=O)CSc2nnc(C3CC3)n2N)nc1C	1%	-20%	27%	79*	17*	-12
CC(C)(C)C(=O)[C@@H]1[C@@H]2C(=O)N(c3ccc4c(c3)OCCO4)C(=O)[C@@H]2C2c3ccccc3C=CN21 (stereo partly drawn)	?	9%	-3%	21	16*	·
O=C(c1ccco1)N1CCN(c2ccc(Cl)cc2)CC1	34%	15%	1%	79*	37*	12
COc1ccc(Nc2nc3ccc(Cl)cc3nc2-n2nc(C)cc2C)cc1	·	·	·	·	·	20
CC(C)c1ccc(N=Nc2c(O)[nH]c(=O)[nH]c2=O)cc1	54%	6%	6%	16	19	-15
CCn1cc(C(=O)N2CCN(c3ccc(F)cc3)CC2)c(=O)c2cc(S(=O)(=O)N3CCOCC3)ccc21	·	·	·	·	·	10
CCOC(=O)c1ccc(N2C(=O)c3n[nH]c(-c4ccco4)c3C2c2cccc(OC)c2)cc1 (stereo not drawn)	·	·	·	·	·	-10
Cc1ccc(C(=O)CCS(=O)(=O)c2ccc(F)cc2)cc1	0%	?	2%	26*	25*	-99*
COc1ccc(C)cc1NC(=O)c1ccc(OC(F)F)cc1	19%	?	-19%	11	-1	-15
COc1cc2nc(CN3CC=C(c4ccccc4)CC3)[nH]c(=O)c2cc1OC	·	3.5µM*	·	·	·	-99*
CS(=O)(=O)n1nc(-c2ccc(Cl)cc2)nc1N	51%	-4%	-4%	20*	20*	5
COc1ccc(CCNC(=O)Cn2c(=O)c3cccn3c3ccccc32)cc1OC	·	·	·	·	·	38
CCCCCc1cc(=O)oc2c(C(CCN3CCN(c4ccccc4)CC3)c3ccc4c(c3)OCO4)c(OC)cc(OC)c12 (stereo not drawn)	7.4µM*	?	5.2µM*	-3	-3	17
Cc1ccccc1-n1nnnc1SCC(C)C	12%	?	-4%	-10	-1	-36
C=CCn1cccc(C(=O)Nc2ccc(N(C)C)cc2)c1=O	101%	-11%	118%	90*	39*	·
O=C1CCCC(=NNC(=O)c2cc3ccccc3cc2O)C1	·	-18%	·	·	·	·
CC(=O)Nc1ccc(C2=NN(Cc3nnc(-c4ccccc4)o3)C(=O)SC2)cc1	?	-6%	?	16*	21	12
COc1ccc2oc(C(=O)CCC(=O)O)c(N)c2c1	·	20%	3%	-3	0	-21
COc1cc(C(=O)NCC(c2cccnc2)N2CCc3ccccc32)cc(OC)c1OC (stereo not drawn)	·	·	·	·	·	-22
SMILES	Pf growth 48h	HCV inh	Pf growth 96h	Shiga inhibitor	CHX counter	HCMV inh
O=[N+]([O-])c1ccc(NN=C2CC3CCC2C3)c([N+](=O)[O-])c1 (stereo not drawn)	·	·	·	·	·	11
COc1ccc(/C(O)=C2/C(=O)C(=O)N(CCN3CCOCC3)C2c2ccccn2)cc1OC (stereo not drawn)	4%	?	2%	64*	25*	36
COc1ccc(NC(=O)c2oc3ccccc3c2NC(=O)c2ccco2)cc1	?	?	1%	35*	47*	-4
Cc1ccc(C2NNC(=O)C2NC(=O)c2ccccc2)cc1 (stereo not drawn)	·	1%	87%	33*	39*	-16
COc1ccc(S(=O)(=O)Nc2cc(C(=O)NCCC(C)C)ccc2N2CCOCC2)cc1	8.3µM*	-2%	?	-3	1	90
CC1(NC(=O)c2cc(S(=O)(=O)N3CCCCC3)ccc2Cl)CCS(=O)(=O)C1 (stereo not drawn)	·	-5%	35%	-6	4	-12
CCOC(=O)c1ccoc1CN1CCN(S(=O)(=O)c2ccc(C)c(C)c2)CC1	·	?	·	·	·	-63*
C=CCN(c1ccccc1)S(=O)(=O)c1cccc(C(=O)NCC(c2ccccc2OC)N2CCCC2)c1 (stereo not drawn)	?	?	?	·	·	-3
N#Cc1nc(-c2cccs2)oc1NCc1ccco1	-10%	-7%	·	28	18*	71
CCN(CC)CC(O)Cn1c(C)c(-c2ccccc2)c2cc([N+](=O)[O-])ccc21 (stereo not drawn)	·	14µM*	21%	-8	-6	-68*
CC(C)(C)c1cc(NC(=O)c2ccc(OC3CCCC3)cc2)no1	12µM*	?	12µM*	18	3	-19
O=C(Nc1ccc(N2CCN(C(=O)c3ccco3)CC2)cc1)c1ccc2c(c1)OCO2	13µM*	-2%	?	-4	-1	0
CCn1cc2nc(SCC(=O)Nc3ccc(F)cc3F)n(Cc3ccccc3)c(=O)c2n1	?	9%	13µM*	-6	9	0
COc1ccccc1OCCSc1nc(C)c(Cc2ccccc2)c(=O)[nH]1	67%	13%	28%	-4	1	·
Cc1ccc(C(=O)c2cn(Cc3ccccc3F)c3cc4c(cc3c2=O)OCO4)cc1	·	·	·	·	·	-36
Cc1[nH]n(-c2ccccc2)c(=O)c1-c1cccc(Cl)c1	1.7µM*	-3%	1.5µM*	-17	2	-30
Cc1cc(C)cc(N2CC(C(=O)NC3CCCCC3)CC2=O)c1 (stereo not drawn)	14%	-1%	?	-8	-5	-19
O=C(c1cc(-c2ccco2)on1)N1CCN(c2ccccc2)CC1	53%	?	?	17	5	11
COc1cc(C(=O)NCC(c2ccc3c(c2)OCO3)N2CCOCC2)cc(OC)c1OC (stereo not drawn)	·	·	·	·	·	114
COc1cccc(NC(=O)COc2coc(CN3CCc4ccccc4C3)cc2=O)c1	20%	-3%	?	·	·	4
Cc1cccc(N2CCN(C(=O)C3CCN(S(=O)(=O)Cc4ccccc4)CC3)CC2)c1C	·	·	·	·	·	20
Cc1cc(C)c2[nH]c(C)c(CN3CCCCCC3)c(=O)c2c1	5%	?	389%	-4	-2	-31
CCCNC(=O)c1ccc(N2CCC3(CC2)CC(c2cccc(Br)c2)=NO3)c(NC(=O)c2ccc(Br)cc2)c1	?	22%	?	·	·	14
CCOC(=O)N1CCC(N2CCN(S(=O)(=O)c3ccc([N+](=O)[O-])cc3)CC2)CC1	2.1µM*	?	?	-7	-2	-19
CCOC(=O)c1c(S(=O)(=O)NCC(=O)Nc2cc(C)ccc2C)c(C)n(C)c1C	-26%	15%	-17%	14	-3	14
